Pf growth 96h: inhibits malaria parasite growth, 96 h; P. falciparum luciferase reporter growth, 96 h; actives 6.9% (n = 320,000); AID 504834; Potency, µM (titrated, usually from 28.7 µM), without a hit: at the top dose activity change, negative = inhibition, most hits filed as inhibitors; further: potency means the concentration at half of the fitted maximal effect; on the % scale 0 is the no-effect control and ±100 the full control effect
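Infected RBCs, 2% Hct / 0.05% parasitemia final; luciferase-reporter P. falciparum; cpd 96 h, 37 C, 5% CO2; luciferase detection reagent; luminescence.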
LmPK inhibitor: blocks Leishmania mexicana pyruvate kinase activity; Q27686; purified LmPK, Kinase-Glo ATP luminescence, 1 h; Potency, µM (titrated, usually from 57.5 µM), inactives show top-dose activity change, negative = inhibition, hits mostly inhibitors; actives 0.37% (n = 290,000); further: potency means the concentration at half of the fitted maximal effect; on the % scale 0 is the no-effect control and ±100 the full control effect
Target sequence (Q27686 whole entry, looked up): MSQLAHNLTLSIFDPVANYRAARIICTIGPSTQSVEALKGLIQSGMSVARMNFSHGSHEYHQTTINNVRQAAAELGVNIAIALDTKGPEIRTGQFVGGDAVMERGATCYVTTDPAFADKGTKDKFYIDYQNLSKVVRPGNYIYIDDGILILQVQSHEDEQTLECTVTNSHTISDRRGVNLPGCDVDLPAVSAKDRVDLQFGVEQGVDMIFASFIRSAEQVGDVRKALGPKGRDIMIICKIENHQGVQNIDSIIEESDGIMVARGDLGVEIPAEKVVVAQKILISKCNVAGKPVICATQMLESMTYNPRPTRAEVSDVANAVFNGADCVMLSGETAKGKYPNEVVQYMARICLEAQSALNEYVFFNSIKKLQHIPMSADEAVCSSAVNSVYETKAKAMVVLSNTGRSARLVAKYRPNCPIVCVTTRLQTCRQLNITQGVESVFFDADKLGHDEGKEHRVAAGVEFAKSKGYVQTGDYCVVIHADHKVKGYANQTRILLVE
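qHTS format; LmPK 0.1 nM; substrates PEP 0.5 mM and ADP 0.1 mM. One-hour room-temperature incubation, then coupled luciferase luminescence; 0.5 nM enzyme wells mark activation.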
Shiga inhibitor: inhibitors of Shiga toxin in Vero cells; Vero cells, Shiga toxin protein synthesis inhibition reporter; inhibition, % at 38.7 µM; actives 9.2% (n = 290,000); AID 2315; in the data active means inhibition mostly above about 28%, no sharp cut-off; inactive means mostly below about 43%; further: 0% is about no effect
CHX counter: affects cycloheximide protein synthesis inhibition readout, counter-screen; max response, %; cell reporter, cycloheximide protein synthesis inhibition counterscreen; actives 12% (n = 300,000); AID 2314; in the data active means max response mostly above about 13%, no sharp cut-off; inactive means mostly below about 14%; further: read at 38.3 µM for the half of the compounds with a filed dose; 0% is about no effect
Pf growth 48h: P. falciparum growth inhibition at 48 hours (one generation); P. falciparum luciferase growth in erythrocytes, 48 h; Potency, µM (titrated, usually from 28.7 µM), inactives show at the highest dose activity change, negative = inhibition, actives largely listed as inhibitors; actives 5.9% (n = 310,000); further: potency means the concentration at half of the fitted maximal effect; on the % scale 0 is the no-effect control and ±100 the full control effect
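Read-out is firefly luciferase luminescence from an integrated reporter in P. falciparum, so falling signal marks reduced parasite growth. Infected erythrocytes were at 2% hematocrit and 0.1% parasitemia (final) in Albumax-supplemented RPMI 1640.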
* hit, by the source's call; i = inactive; ? = inconclusive; / = no result given; ! = a repeat was not active. Only some compounds are listed: those with a hit (about 22% of all), similar ones and a draw of the others. Unless noted, the call rests on the fitted dose curve; in most records, active means well fitted inhibition curve with a large enough effect; inconclusive means small, poorly fitted or top-dose-only effect, or another doubt; inactive means no such curve, though single readings can be large or run the other way.

SMILES	Pf growth 96h	LmPK inhibitor	Shiga inhibitor	CHX counter	Pf growth 48h
COc1ccc(CN2CCc3ccc(NC(=O)CCc4ccccc4OC)cc3C2)c(O)c1	-17%	0%	2	8	2.1µM*
CCOC(=O)c1cnn2c1[nH]c(=O)c1ccccc12	9.3µM*	-1%	-6	-2	31%
COc1ccccc1N1CCN(Cc2cc(=O)c(OCC(=O)Nc3ccccc3)co2)CC1	-6%	/	/	/	9.3µM*
Cc1ccc(/C=N/n2c(C)nc3ccccc3c2=O)s1	210%	9%	92*	40*	i
CCN1CCC(O)(C#Cc2ccccc2)CC1	-2%	-7%	-4	-1	-1%
O=C(/C=C/c1ccccc1)NCc1ccco1	-12%	3%	69*	30*	51%
O=c1[nH]c(C(F)(F)F)nc2ccc3ccccc3c12	-5%	-2%	-9	7	6%
CCOc1cc(NC(=S)NCC2CCCO2)c(OCC)cc1NC(=O)c1ccc(OC)cc1 (centres undefined)	221%	3%	-3	-2	?
COCCOC(=O)C1=C(C)NC(C)=C(C(=O)OC(C)C)C1c1cccc([N+](=O)[O-])c1 (centres undefined)	6.6µM*!	-1%	-11	-3	9.3µM*
CSc1cccc(NC(=O)CSc2ncccc2C(=O)Oc2cccc([N+](=O)[O-])c2)c1	?	1%	-1	17*	27%
CCNc1nc2ccccc2[nH]1	/	2%	-10	5	18%
Cc1csc(C(C)N(C)C(=O)c2ccc(OC3CCN(Cc4ccccn4)CC3)cc2)n1 (centres undefined)	?	0%	-13	2	?
Cc1cc2c(NCc3ccccc3)ncnc2s1	3%	4%	/	3	?
CC1Cc2c([nH]c3ccccc23)C(=O)N1 (centres undefined)	9.3µM*	1%	13	5	9%
Cc1cccc(-n2c(SCC(=O)NCC3CCCO3)nc3ccccc3c2=O)c1C (centres undefined)	-44%	/	/	/	?
CCOc1ccc(-c2nnc(-c3ccccc3)n2-c2ccccc2)cc1	?	3%	65	42*	17%
CC1(C)CC(=O)C2=C(C1)Nc1ccccc1NC2c1ccccn1 (centres undefined)	40%	-3%	13	8	13%
CC(=O)c1cccc(NC(=O)c2sc3nc4n(c(=O)c3c2C)CCCCC4)c1	29%	-1%	-4	16	-1%
COc1ccc(CCNC(=O)c2nn(C)cc2Cl)cc1	-30%	-10%	76*	27*	31%
COc1cccc(C(C(=O)NC2CCCC2)N(Cc2ccc(C)cc2)C(=O)c2ccco2)c1OC (centres undefined)	-22%	1%	18	-3	?
CC1=CC(=C(C#N)C#N)C=C(C)N1CCN1CCN(C(=O)Nc2ccc(Cl)c(Cl)c2)CC1	?	-2%	-7	1	?
COc1ccccc1C(=O)NNC(=O)c1ccccc1[N+](=O)[O-]	?	-2%	-9	-1	6%
O=C(CCc1ccccc1Cl)NC1CCCN(c2ccc(C(F)(F)F)cn2)C1 (centres undefined)	-25%	3%	-5	6	?
O=C(C1CCN(S(=O)(=O)N2CCC3(CC2)OCCO3)CC1)N1CCc2ccccc2C1	5.2µM*	-8%	-10	-2	/
OC1CCN(c2c3c(nc4cc(-c5ccc(F)cc5)nn24)CCC3)CC1	?	-1%	-6	2	?
SMILES	Pf growth 96h	LmPK inhibitor	Shiga inhibitor	CHX counter	Pf growth 48h
CC1OC(OC2C(CO)OC(OC3C(CO)OC(O)C(O)C3O)C(O)C2O)C(O)C(O)C1NC1C=C(CO)C(O)C(O)C1O (centres undefined)	/	/	-4	-5	/
c1cncc(CNc2nc(N3CCOCC3)nc(N3CCOCC3)n2)c1	?	-10%	-19	-2	/
O=C(NCc1ccccc1)C1(C(F)(F)F)C/C(=C\CCO)CCCO1 (centres undefined)	/	/	3	4	/
Cc1ccc(C(=O)N/C(=C\c2ccc(-c3ccc(Br)cc3)o2)C(=O)NCCCN(C)C)cc1	?	1%	-28	-5	?
CCOc1ccc(OCCSc2nc3ccccc3[nH]2)cc1	?	4%	19	19	-22%
O=C(Cn1cc([N+](=O)[O-])cn1)NCCc1nc2ccccc2[nH]1	9.3µM*	-7%	11	4	19%
CCOc1ccc(NC(=O)CSc2nc(NS(=O)(=O)c3ccc(C)cc3)cc(=O)[nH]2)cc1	94%	3%	5	6	-10%
Oc1cccc(Nc2ncnc3c2oc2ccccc23)c1	135%	-1%	93*	50*	77%
O=C1C(c2ccc(F)cc2)N(CC2COc3ccccc3O2)C(=O)CN1C1CCCCC1 (centres undefined)	?	8%	-3	6	2.3µM*
COc1ccc(C)cc1S(=O)(=O)N1CCN(C(=O)c2ncoc2-c2cccc(C)c2)CC1	0.93µM*	3%	5	-6	1%
Cc1cc(C)cc(NC(=O)c2ccc(S(=O)(=O)N(C)CC3CCCO3)cc2)c1 (centres undefined)	2.6µM*	-1%	-5	-2	?
COC(=O)c1ccc(CSc2nnc(NC(=O)C3CC(=O)N(c4ccc5c(c4)OCCO5)C3)s2)cc1 (centres undefined)	?	0%	2	20*	13%
CCOC(=O)C1=NN(C(=O)c2cccc(Br)c2)C(O)(C(C)(C)C)C1 (centres undefined)	6%	1%	74*	20*	?
CCn1c(=O)ccc2cc([N+](=O)[O-])ccc21	9%	-3%	26	-1	2%
COc1nc(N/N=C/c2ccc(-c3ccccc3[N+](=O)[O-])o2)nc(N2CCOCC2)n1	?	-2%	110*	70*	14%
CCOC(=O)NC1(C(F)(F)F)NC(=O)N(c2ccc(F)cc2)C1=O (centres undefined)	4.7µM*	1%	-8	-4	1%
COc1cccc(CC2(CO)CCCN(Cc3ccc(CN4CCCCC4)s3)C2)c1 (centres undefined)	?	5%	-5	-1	?
CC(C)N(Cc1nccn1C)C(=O)CCc1nnc(CCCc2ccccc2)o1	3%	0%	59*	56*	3%
